Bioassay records as filed in PubChem.
Shown is part of a subset that was picked to be rich in hits.
KDM5B inhibitor: KDM5B demethylase inhibition; Potency, µM (top dose mostly 57.7 µM), most hits filed as inhibitors; hit rate 2.6% among 220,000; AID 1347165; KDM5B demethylase, FDH-coupled NADH fluorescence (FDH is formaldehyde dehydrogenase); active = well fitted inhibition curve with a large enough effect; note: 0% is about no effect; nearly all actives have a fitted effect of over 70% in size
Target sequence (Q9UGL1 whole entry, looked up): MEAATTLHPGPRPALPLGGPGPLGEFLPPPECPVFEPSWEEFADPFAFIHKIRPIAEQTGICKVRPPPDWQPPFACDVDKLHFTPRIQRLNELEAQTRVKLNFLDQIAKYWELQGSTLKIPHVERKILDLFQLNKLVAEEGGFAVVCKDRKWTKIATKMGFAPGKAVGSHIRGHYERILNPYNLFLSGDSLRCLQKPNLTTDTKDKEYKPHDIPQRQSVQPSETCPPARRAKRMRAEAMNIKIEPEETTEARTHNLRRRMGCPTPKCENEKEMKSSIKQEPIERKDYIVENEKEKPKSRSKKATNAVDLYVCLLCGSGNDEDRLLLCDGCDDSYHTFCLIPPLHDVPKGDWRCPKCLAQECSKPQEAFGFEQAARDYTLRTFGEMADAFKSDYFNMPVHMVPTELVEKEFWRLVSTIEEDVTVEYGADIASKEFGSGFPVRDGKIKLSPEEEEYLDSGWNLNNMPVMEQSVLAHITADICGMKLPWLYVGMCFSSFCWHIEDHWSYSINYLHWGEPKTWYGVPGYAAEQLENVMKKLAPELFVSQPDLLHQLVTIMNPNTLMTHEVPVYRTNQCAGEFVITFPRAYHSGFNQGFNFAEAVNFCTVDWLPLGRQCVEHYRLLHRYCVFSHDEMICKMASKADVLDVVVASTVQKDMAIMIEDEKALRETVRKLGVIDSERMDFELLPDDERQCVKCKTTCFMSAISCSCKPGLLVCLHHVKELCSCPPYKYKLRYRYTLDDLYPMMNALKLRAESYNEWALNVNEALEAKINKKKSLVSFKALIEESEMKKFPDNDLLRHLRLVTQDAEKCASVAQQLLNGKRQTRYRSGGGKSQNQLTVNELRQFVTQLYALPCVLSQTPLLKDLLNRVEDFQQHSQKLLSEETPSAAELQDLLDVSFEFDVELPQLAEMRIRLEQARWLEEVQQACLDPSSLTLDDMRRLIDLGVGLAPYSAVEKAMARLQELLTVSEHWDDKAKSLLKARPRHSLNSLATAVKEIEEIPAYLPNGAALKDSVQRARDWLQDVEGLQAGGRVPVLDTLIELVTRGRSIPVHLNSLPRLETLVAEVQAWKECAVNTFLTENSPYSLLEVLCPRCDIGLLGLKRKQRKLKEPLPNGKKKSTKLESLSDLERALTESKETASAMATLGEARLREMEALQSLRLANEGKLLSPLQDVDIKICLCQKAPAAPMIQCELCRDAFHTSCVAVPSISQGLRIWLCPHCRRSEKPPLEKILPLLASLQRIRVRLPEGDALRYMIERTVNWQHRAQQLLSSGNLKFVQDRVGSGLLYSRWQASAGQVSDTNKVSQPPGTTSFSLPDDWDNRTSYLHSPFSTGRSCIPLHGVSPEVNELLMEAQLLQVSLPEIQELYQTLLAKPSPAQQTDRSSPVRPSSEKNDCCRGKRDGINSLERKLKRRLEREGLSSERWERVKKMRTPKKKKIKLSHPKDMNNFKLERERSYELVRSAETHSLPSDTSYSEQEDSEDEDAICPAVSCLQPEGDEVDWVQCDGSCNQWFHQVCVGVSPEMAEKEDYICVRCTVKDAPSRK
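Compound dilutions met 200 nM (final) KDM5BΔAP for 10 min at room temperature before substrate addition. The substrate mix held 12.5 µM H3K4me3 with cofactors 25 µM α-ketoglutarate and 50 µM Fe²⁺. NADH signal gain over 30 min defined activity.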
* = called active by the depositor; i = inactive. Potency is the fitted concentration of half-maximal effect.

SMILES	KDM5B inhibitor
Cc1nn(-c2ccc(C(C)(C)C)cc2)c(C)c1[C@@H]1C=C[C@@H](NC(=O)CC(C)(C)CC(=O)O)C1	i
CCOC(=O)CSc1nc2ccccc2c(=O)n1-c1ccc(C(=O)NCCOC)cc1	i
N#Cc1ccc(CN2CCC3(CC2)CN(c2ccncn2)CC3CO)cc1 (stereo not given)	i
Cc1c(-c2ccc(F)cc2)[nH]c2ccc(CNC(=O)c3n[nH]c4c3CCCC4)cc12	10µM*
CC(C)NC(=O)N1Cc2ccccc2OC2(CCN(C(=O)c3cccc4[nH]ccc34)CC2)C1	i
c1cn(-c2ccc(-c3cscn3)cc2)c(-c2cc3n(n2)CCCNC3)n1	i
COc1ccc(C(=O)N[C@@H]2CCC[C@@H]2C(=O)N2CCN(C(C)C)CC2)cn1	i
CC(C(=O)Nc1ccc2[nH]c(=O)[nH]c2c1)N(C)Cc1ccc(Br)cc1 (stereo not given)	i
C[C@H]1CCCN1C(=O)c1nnc(COc2ccc(Cl)cc2)n1-c1ccccc1	i
Cc1ccc2nc(-c3cccnc3)cc(C(=O)NC3CC3)c2c1	i
Cc1ccc(-c2noc([C@@H]3CCCN3C(=O)CCCc3ccccc3)n2)cc1	i
CCc1noc(-c2ccn3c(CNC(=O)CCc4ccccc4)nnc3c2)n1	25µM*
Cc1nn(CC(=O)NCCOc2ccccc2)c(=O)c2ccccc12	i
Cc1cc2cc(-c3c(C)noc3C)nc(NCc3cccc(F)c3)c2o1	i
CCc1ccc(CNC(=O)CN2C(=O)NC3(CCC(C)CC3)C2=O)cc1 (stereo not given)	i
Cc1cccc(C)c1-c1cc(C(=O)N2CCC(C#N)CC2)c2cnn(C)c2n1	i
COc1ccc(CN2C[C@@H]3C(=O)N(C)C(=O)[C@@H]3C2)c(OC)c1	i
Cc1ccc(C)c(NC(=O)C2CCCN2c2ncnc3ccccc23)c1 (stereo not given)	i
NC(=O)[C@H](CC1CCCCC1)NC(=O)[C@H]1CN(C(=O)C2CCNCC2)CCN1C(=O)N1CCOCC1	i
CNc1nccnc1-c1cccc(CN2CCOCC2)c1	i
CC1CCC(NC(=O)CCCc2c[nH]c3ccccc23)CC1 (stereo not given)	i
COc1ccc(NC(=O)CCC2CCCN(C(=O)c3ccccc3SC)C2)cc1Cl (stereo not given)	i
Cc1noc2c(NCCN3CCOCC3)cc(-c3ccsc3)nc12	i
O=C(C1CCCC1)N1CCC2(CC1)N(Cc1cccc(F)c1)C(=O)CS2=O (stereo not given)	i
O=C(O)c1cccc(S(=O)(=O)N2CCCC(c3nc4c(nnn4Cc4ccc(F)cc4)c(=O)[nH]3)C2)c1 (stereo not given)	i
SMILES	KDM5B inhibitor
c1cc(-c2cc3c(ccn3Cc3ccncc3)c(N3CCOCC3)n2)c2cn[nH]c2c1	20µM*
O=C1[C@@H]2CSCN2C(=O)CN1Cc1ccccc1F	i
COc1ccc(NC(=O)Cn2c(=O)n(Cc3nc(C)no3)c(=O)c3cc4c(cc32)OCO4)cc1	i
O=C(OCc1ccc([N+](=O)[O-])cc1)c1cc2ccccc2oc1=O	i
CCC(C)NC(=O)COC(=O)c1ccc2nc(C)c(C)nc2c1 (stereo not given)	i
Cc1ccc2c(=O)cc(C(=O)Nc3ccc(S(=O)(=O)N4CCCC(C)C4)cc3)oc2c1C (stereo not given)	i
O=C(NC1CCCCC1)N1CCC(c2noc(-c3ccncc3)n2)C1 (stereo not given)	i
CCc1cccc(C)c1NC(=O)Nc1csc2c1CCCC2	i
CCC(C)NC(=O)c1cc(C2CC2)nc2ccccc12 (stereo not given)	i
O=C(NCCN1CCOCC1)c1ccc(-c2ccc(N3CCCCCC3)nc2)cc1	28µM*
COCCNC(=O)c1cc(-c2ccccc2OC(F)(F)F)cc2ncn(C)c12	i
CCNC(=O)c1c(NC(=O)Cc2coc3ccc(CC)cc23)sc2c1CCCC2	i
Nn1nc(-c2ccccc2)nc1-c1ccccc1	i
CC(C)CN(C(=O)CN1C(=O)C2CCCCC2C1=O)c1c(N)n(Cc2ccccc2)c(=O)[nH]c1=O (stereo not given)	i
Cc1cn2nc(C(=O)N3CCCCC3)cc2c(N(C)Cc2ccccc2)n1	32µM*
CC(c1nc(-c2ccccc2)no1)N1CCc2ccccc2C1 (stereo not given)	i
Cc1cccc(C(=O)Nc2c3c(nn2-c2ccc(Cl)cc2)CS(=O)(=O)C3)c1	i
Cc1cc(-c2cc(-c3ccccn3)nc3c(C)noc23)ccn1	i
CN1CC2(CCCN(Cc3cc4ccccc4n(C)c3=O)C2)OC1=O (stereo not given)	22µM*
CC(C)C[C@@H]1N[C@H](C(=O)O)Cc2cn(CC3CC3)c3cccc1c23	32µM*
CC/C=C(/C)C(=O)NCc1ccc(C)s1	i
O=C(NCc1ccccc1)c1cc2n(n1)CC(c1ccc(Cl)cc1)OC2 (stereo not given)	i
Cc1ccc(I)c(C)c1[N+](=O)[O-]	i
CCCS(=O)(=O)c1nc(S(=O)(=O)c2ccc(C)cc2)c(N(CC)CC)s1	i
CNC(=O)[C@@H]1CN(C(=O)C2(c3ccc(OC)cc3)CC2)C[C@H]1CO	i
SMILES	KDM5B inhibitor
CC(C)NC(=O)C1CCc2nnc(CNC(=O)c3ccccc3)n21 (stereo not given)	i
COc1cccc(CNC(=O)Cn2cccc2-c2nc(-c3ccc4c(c3)OCO4)no2)c1	28µM*
O=C(NCc1cccc(Cl)c1)c1ccc(CN2C(=O)NC3(CCOCC3)C2=O)cc1	i
Cc1noc(C)c1-c1cc(-c2ccccc2C(F)(F)F)cn2cncc12	40µM*
O=C(CSc1nnc2ccc(-c3ccncc3)nn12)N1CCN(c2ccccc2)CC1	i
CN(c1ccccc1)S(=O)(=O)c1ccc(C(=O)Nc2nnc(C3CC3)s2)cc1	i
O=C(Nc1ccccc1)N1CCC2(CC1)CC(=O)N(c1ccccc1)c1ccccc1O2	i
O=C(NCCc1ccc(Cl)cc1)c1nc(-c2ccc(Cl)cc2)c2ccccn12	25µM*
CCOC(=O)c1ccc(NC(=O)Cn2c(N(C)Cc3ccccc3)nc(C)cc2=O)cc1	i
O=C(Nc1cc(Cl)ccc1F)C1CC(=O)N(C2CCCC2)C1 (stereo not given)	i
Cc1ccc(NC(=O)C2CCCCC2)cc1	i
O=C(Nc1cccc2ccccc12)C1CCCCC1	i
O=C(NCCc1ccc(Cl)cc1)c1nc(-c2cccnc2)c2cnccn12	25µM*
Cc1nc2cc(NC(=O)c3cccc(S(C)(=O)=O)c3)ccc2o1	i
CC(C)Oc1cccc2c1c(NC(=O)C1CCOCC1)nn2C	i
CCC(CC)C(=O)Nc1ccc(OC)c2ncccc12	i
COc1cc(-c2onc(C)c2C(=O)NCCc2ccc(F)cc2)cc(OC)c1OC	28µM*
COc1cccc(CN2Cc3nc(N(C)c4ccccc4)ccc3OCC2=O)c1	32µM*
CCOc1ccc(C(=O)N2CCC(c3nc(-c4ccc(S(=O)(=O)N5CCCC5)cc4)no3)CC2)cc1	i
CCN(CC)CCOC(=O)c1ccc(NC(=O)Cn2ncc3c([nH]c4ccc(C)cc43)c2=O)cc1	i
O=C(NCCC1CCN(C(=O)Nc2ccccc2F)CC1)C1CCCC1	i
O=C(NCc1ccccc1)c1cc(-c2cccnc2)nc2ccccc12	i
